According to PubChem BioAssay (NCI):
The panel holds about 83,000 compounds, 20% with a hit somewhere; the sample as a whole holds those more often.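 48-hour exposure, single concentration, 96-well plates; percent growth endpoint where 0 means no net growth. Active: below 10.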 Unmarked numbers belong to inactive results. Active and inactive are the calls of the source.

system: HL-60(TB) leukemia; experiment: NCI-60 one-dose screen, 48 h (100 = growth as untreated, 0 = no growth, -100 = all killed); details: 10 µM unless noted

SMILES	growth
CCN(CC)c1ccc2nc3ccc(N=Nc4ccc(O)cc4)cc3[n+](-c3ccccc3)c2c1	21.8%
C/C(=N\Nc1nc(C)cs1)c1cc2ccccc2o1	83.4%
NC(=O)CCC(C(=O)O)N1C(=O)c2ccc(O)cc2C1=O (stereo not given)	134%
C=C(Cl)COC(=O)C(C)(C)O	103%
COc1ccc(C(=O)CC(c2ccccc2)C(C#N)c2ccccc2)cc1 (stereo not given)	87.3%
C1=CC2(C=C1)OC21CCC2(C=CC3(C2)OC3C2CCCCC2)CC1 (stereo not given)	105%
N=C(N)c1ccc(-c2ccc(-c3ccc(Cl)cc3Cl)o2)cc1	-60.8% (active)
CCCC(=O)c1cccs1	87.9%
CCOc1ccc(/C=C\C(=O)O)cc1	82.9%
C=C1C(=O)O[C@H]2[C@H]1CC/C(COC(=O)c1cc3cc(F)ccc3[nH]1)=C\CC[C@@]1(C)O[C@@H]21	-32.6% (active)
COc1ccc(/C=N/c2cc(C(C)(C)C)nn2-c2ccccc2)cc1	88.3%
Cn1c2c(c3ccccc31)CCN1C[C@@H]3CCCC[C@H]3C[C@@H]21	2.52% (active)
COc1cc(/C=N/Nc2ccccc2F)cc(OC)c1OC	90.1%
O=C(O)c1cccc(CN2CCN(c3cc4c(cc3F)c(=O)c(C(=O)O)cn4C3CC3)CC2)c1O	99.4%
COc1cccc(-c2nc3sccn3c2-c2ccnc(NCCNS(=O)(=O)c3c(Cl)cccc3Cl)c2)c1	25.9%
CC[C@@H]1NC(=O)[C@H]([C@H](O)[C@H](C)C/C=C/c2ccc(CN3C(=O)C(C)=C(C)C3=O)cc2)N(C)C(=O)[C@H](C(C)C)N(C)C(=O)[C@H](CC(C)C)N(C)C(=O)[C@H](CC(C)C)N(C)C(=O)[C@@H](C)NC(=O)[C@H](C)NC(=O)[C@H](CC(C)C)N(C)C(=O)[C@H](C(C)C)NC(=O)[C@H](CC(C)C)N(C)C(=O)CN(C)C1=O	81.2%
N#CN1CCC[C@H]1C(=O)N1CCc2c(-c3[nH]nc4ncccc34)cccc21	-30.7% (active)
Nc1c(-c2nc3ccc(Br)cc3c(=O)[nH]2)nnn1-c1ccccc1	103%
CCOc1ccc([C@@H]2[C@@H](Oc3ccccc3)C(=O)N2c2cc(OC)c(OC)c(OC)c2)cc1	-36% (active)
c1ccc(CSc2ncccc2-c2nnc(SCCN3CCOCC3)o2)cc1	101%
BrCCCc1n(Cc2ccc3ccccc3c2)c2ccccc2[n+]1Cc1ccc2ccccc2c1	-54.9% (active)
Cc1nn(-c2ccccc2)c2nc(N)c(C3=NCCO3)nc12	102%
Cc1cc2nc(CC(=O)c3cccc([N+](=O)[O-])c3)c(=O)[nH]c2cc1C	93.5%
CN(C)CCC(=O)c1ccc([N+](=O)[O-])cc1	114%
CC1SC(c2ccc(N(C)C)cc2)N(NC(=O)C(O)(c2ccccc2)c2ccccc2)C1=O (stereo not given)	84.2%
